# Screening data deposited in PubChem BioAssay by The Scripps Research Institute Molecular Screening Center.
# In the library only some 4.8% were active in any assay of this set; here they are far more common.
# hgDAF-12 ag: H. glycines DAF-12 receptor agonists, primary screen, cell-based, luminescence, HEK293, GAL4 fusion, UAS-luciferase | activation, % at 6.8 µM | HEK293 GAL4-hgDAF12 UAS-luciferase reporter, agonist luminescence; normalized to butyrate control | hit rate 1.8% among 370,000 | AID 687014, 2013 | Nuclear hormone receptor DAF-12 (Heterodera glycines), GAL4 fusion;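 active = activation above a cutoff set at the mean of all screened compounds plus 3 SD, cut at about 10% in these data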;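 also: 0% = DMSO wells and 100% = sodium butyrate wells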
# DAX1 inh-1: DAX1 (NR0B1) inhibitors, primary screen, cell-based, HEK293, Gal4-DAX1, luciferase luminescence; HEK293 Gal4-DAX1 luciferase reporter; inhibition, % at 6.75 µM; hit rate 0.99% among 340,000;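 active = inhibition above the mean over all tested compounds plus 3 SD, cut at about 4.2% in these data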;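 also: 0% = DAX1-transfected cells with DMSO and 100% = empty-vector control cells with DMSO; inhibition shows as a rise in luminescence from relieved DAX1 repression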
# Target sequence (P51843 207-470 limits assumed): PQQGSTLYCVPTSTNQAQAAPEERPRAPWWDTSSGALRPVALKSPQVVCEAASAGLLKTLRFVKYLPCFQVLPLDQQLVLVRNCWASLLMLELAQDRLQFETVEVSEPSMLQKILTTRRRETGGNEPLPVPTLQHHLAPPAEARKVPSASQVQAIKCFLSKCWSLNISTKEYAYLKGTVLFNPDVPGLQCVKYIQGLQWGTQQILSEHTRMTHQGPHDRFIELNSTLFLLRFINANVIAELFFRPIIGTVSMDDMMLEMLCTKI
# ssDAF12 agonist: S. stercoralis DAF-12 nuclear receptor activators, primary screen, cell-based, luminescence, HEK293, GRIP1 co-expression, lit1-tk-luc; Nuclear hormone receptor DAF-12 (Strongyloides stercoralis); HEK293 ssDAF-12/GRIP1 lit1-tk-luc reporter; % of 3 µM dafachronic acid response; activation, % at 6.8 µM; hit rate 1% among 370,000; AID 652126, 2013;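 active = activation above the mean over all tested compounds plus 3 SD, cut at about 0.9% in these data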;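 also: 0% = DMSO-only wells and 100% = 3 µM delta7-dafachronic acid wells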
# DAX1 inh-2: DAX1 (NR0B1) inhibitors on StAR promoter, primary screen, cell-based, luminescence, SF-1 (NR5A1), full-length DAX-1. HEK293T StAR-luciferase reporter, SF-1/DAX-1 repression relief. inhibition, % at 6.8 µM. hit rate 1.1% among 370,000. AID 652010, 2013;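 active = inhibition above the mean over all tested compounds plus 3 SD, cut at about 3.6% in these data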;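 also: 0% = DAX-1 cells with DMSO and 100% = cells lacking DAX-1 with DMSO; higher inhibition means more luminescence from relief of DAX-1 repression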
# SMARCA2 act: SMARCA2 (BRM) function activators, primary screen, cell-based, luminescence, high throughput | MG213 cells, MMTV-luciferase reporter, dexamethasone, overnight | activation, % at 9.1 µM | hit rate 1% among 370,000; in the data active = activation above about 7.8%;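 also: 0% = vehicle wells and 100% = reference activator wells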
# hcDAF-12 act: H. contortus DAF-12 nuclear receptor activators, primary screen, cell-based, luminescence, HEK293, lit1-tk-luc reporter. HEK293 hcDAF-12 lit1-tk-luc reporter; 0% DMSO, 100% Δ7-dafachronic acid. activation, % at 6.8 µM. hit rate 1.4% among 370,000;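 active = activation above the mean of all tested compounds plus 3 SD, cut at about 5.5% in these data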;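 also: 100% = response to 3 µM Δ7-dafachronic acid high control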
# Active calls of the source: *; / = not tested or not shown.
SMILES,hgDAF-12 ag,DAX1 inh-1,ssDAF12 agonist,DAX1 inh-2,SMARCA2 act,hcDAF-12 act
Cc1nc(/C=C/c2ccccc2)[nH]c(=O)c1-c1ccccc1,12*,3,0,2,8,5
O=C1c2ccccc2C(=O)N1CCOc1cccc(Br)c1,10,1,0,4.4*,6,2
Cn1c(-c2ccc(Br)o2)nc2cc(Br)ccc21,2,4.5*,-1,1,3,1
O=C(Nc1nnc(SCC(=O)N2CCCCC2)s1)c1ccccc1F,6,-1,-1,1,-2,-1
N#C/C(=C(/O)CSc1ncn[nH]1)c1nc2ccccc2[nH]1,0,0,0,1,0,6.5*
O=C(NC(=S)NNC(=O)c1ccccc1O)c1cccnc1,2,4.3*,0,2,-2,2
O=c1c2cc3cccnc3nc2ncn1Cc1cccs1,0,/,-1,1,0,2
CCc1cc2c(nc1CC)CCCN2S(=O)(=O)c1ccccc1,-1,/,-1,1,1,-3
O=C(NC(=S)NNC(=O)c1ccc(Cl)cc1Cl)c1cccnc1,1,-1,0,1,-1,-1
N=C(N)c1ccc(/C=C/c2ccc(C(=N)N)cc2O)cc1,2,5.1*,-1,0,4,-2
COC(=O)[C@H](C)NC(=O)[C@H](CC(C)C)NC(=O)OC(C)(C)C,-3,/,-1,0,-3,0
O=C(CSc1nc2ccccc2s1)Nc1ccc2c(c1)oc1ccccc12,4,0,0,0,-1,3
O=C1CCC2(CCC(c3ccccc3)CC2)N1CCO (stereo not given),1,/,-1,-1,-3,-2
CC(=NCc1ccco1)c1c(C)[nH]n(-c2nc3ccccc3s2)c1=O,-8,-2,-2,-2,-5,-3
N#CCCn1nc(-c2ccccc2)c2ccccc2c1=O,-1,5.0*,-2,0,-1,-1
O=C(Nc1cccc([N+](=O)[O-])c1)c1ccc(-c2ccccc2)cc1,1,-1,-2,0,2,-2
N/C(=N\N=C\c1cccc([N+](=O)[O-])c1)c1nonc1N,7,/,-1,1,3,2
CSc1ccccc1OCc1cc(C(=O)NCc2cccc(C)n2)no1,11*,2,-1,3,6,4
COc1ccccc1CC(=O)Nc1ccc(C(=O)N2CCCCC2)cc1,0,1,-1,3.9*,1,0
CCCN1CCC(=O)N(CCSc2ccccc2)CC1,11*,4,0,1,4,3
O=C(CSc1nnc(Cc2cccs2)n1-c1ccc(Cl)cc1)Nc1ccc(OCc2ccccc2)cc1,-3,/,-2,-2,-5,0
Cc1[nH]c2ccccc2c1CC(=O)Nc1ccc(Nc2cccnc2)c(-c2ccc(C(C)(C)C)cc2)c1,1,/,0,0,-5,2
C=CCOc1ccc(/C=C2\SC(=S)N(N3CCOCC3)C2=O)cc1,10,1,0,2,5,5.7*
CCCCn1nnc(N(C(=O)c2cccs2)C(=O)c2cccs2)n1,6,5.7*,0,0,1,0
Cc1cccc(NC(=O)CN2CCN(C(=O)c3cc(C4CC4)nn3-c3ccccc3)CC2)c1C,-4,0,-1,0,-4,3
SMILES,hgDAF-12 ag,DAX1 inh-1,ssDAF12 agonist,DAX1 inh-2,SMARCA2 act,hcDAF-12 act
CCCCN(C(C)=O)C1CC(=O)N(c2ccc(OCCC)cc2)C1=O (stereo not given),1,8.6*,-1,0,-1,0
O=C1CCC(/C=C/c2ccccc2)=NN1,3,0,-1,1,-1,0
Cc1ccc(O)c(-c2cc(-c3ccccc3C)[nH]n2)c1,7,0,0,0,1,1
Cc1ccc(S(=O)(=O)N2CCN(C(=O)COC(=O)COc3ccc(Cl)cc3)CC2)c(C)c1,-1,4.8*,-1,0,-4,0
C[C@H](O)[C@@H]1C(=O)N2CCc3c([nH]c4c(-c5ccc6c(c5)OCO6)cccc34)[C@@H]2C[C@@H]1N(C)C(=O)c1ccccc1F,2,/,-1,-2,-4,-4
CCCCOc1ccc(C2CCC(C(C)=O)C(C)C2)cc1 (stereo not given),5,4.7*,-1,0,0,0
Cc1ccc(Cc2c(-c3cccc(Cl)c3)nc3c4ccccc4ccn23)cc1,4,/,0,1,0,4
Cc1ccc(NC(=O)OC2CC3CC2[C@H]2CCCCN2C3)cc1 (stereo not given in full),11*,/,-1,0,-1,0
COc1ccccc1C(=O)NC(=S)N1CCCc2ccccc21,-2,2,-1,-1,1,2
Cc1cc(-c2cc(NC(=O)Cc3c[nH]c4ccccc34)ccc2N(C)c2cccnc2)ccc1F,-1,/,0,0,1,-1
O=C(COc1cc(Cl)c(Cl)cc1Cl)Nc1ccncc1,4,1,-1,0,-1,-1
CCOc1ccc2nc(NC(=O)c3ccoc3C)sc2c1,11*,-3,0,2,3,6.2*
Nc1nc(SCc2ccccc2)sc1C(=O)N1CCCCC1,11*,3,-1,2,0,4
Cc1ccc(-c2nnc(SCC(=O)NN=Cc3c[nH]c4ccccc34)n2-c2ccccc2)cc1,7,/,-1,-2,1,0
COc1cc(NC(=O)c2onc(C)c2Cl)c(OC)cc1Cl,1,0,0,1,7.9*,5
COc1ccccc1NC(=S)NCCc1ccc(S(N)(=O)=O)cc1,-2,0,-1,0,-5,5.9*
COc1cccc(/C=C(\C#N)c2nc3ccc(C)cc3[nH]2)c1OCC(=O)O,5,1,-1,0,2,6.1*
COc1cc(OC)c(NC2c3ccccc3C(=O)N2c2cc(C)ccn2)cc1Cl (stereo not given),12*,0,0,3.6*,0,0
C[C@@H]1[C@@H](O)C[C@@]2(CC(=O)c3ccccc3O2)O[C@H]1c1ccccc1,6,/,-1,0,0,0
